{"source": "PubChem BioAssay AID686978", "about": "(National Center for Advancing Translational Sciences (NCATS), 2013)", "note": "In all, about 420,000 compounds went through this assay and about 64,000 (15%) were called active. Not shown: some 27% with an inconclusive outcome. Only a sample is shown. Unmarked numbers belong to inactive results. Calls follow the shape of the dose curve; as a rule, active = well fitted inhibition curve with a large enough effect; inconclusive = small, poorly fitted or top-dose-only effect; inactive = flat fitted curve, though single readings scatter. % is scaled to controls: 0 for no effect and ±100 for the full control effect; potency is read from the fitted curve at half-maximal effect."}
{"assay": "qHTS for Inhibitors of human tyrosyl-DNA phosphodiesterase 1 (TDP1): qHTS in cells in absence of CPT; also: nearly all actives have a fitted effect of over 55% in size", "details": "DT40 Tdp1-/- hTDP1 cells, no CPT, ATP luminescence, 48 h; activity change, negative = growth inhibition: at 46.2 µM (top of the series)", "in_short": "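No-CPT arm: Tdp1-/-;hTDP1 DT40 cells (400/well) plus compounds, incubated ≥48 hr at 37 °C. Readout CellTiter-Glo luminescence.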", "units": {"activity change, negative = growth inhibition": "%"}}
{"smiles": "Cc1c(C(=O)Nc2cccc(S(=O)(=O)N3CCOCC3)c2)oc2ccccc12", "Potency": "20.6 µM (active)"}
{"smiles": "C[C@H]1CN([C@@H](C)CO)C(=O)c2cc(-c3cccc(F)c3)cnc2O[C@@H]1CN(C)S(C)(=O)=O", "activity change, negative = growth inhibition": -5.26}
{"smiles": "Cc1ccc(NC(=O)C2CC(c3ccc(F)cc3)=NO2)cc1", "note": "(stereo unspecified)", "activity change, negative = growth inhibition": -8.36}
{"smiles": "Cc1ccc(C(=O)NCC(=O)NC2CC2)cc1", "activity change, negative = growth inhibition": 4.14}
{"smiles": "COc1cccc(-n2cc(C(=O)O)c3ccccc3c2=O)c1", "activity change, negative = growth inhibition": -8.51}
{"smiles": "COCCn1c(=O)c(-c2cccc(F)c2)nc2cncnc21", "activity change, negative = growth inhibition": 2.81}
{"smiles": "COc1ccc(NC(=O)N2CCCC2C(=O)NCc2ccccc2Cl)cc1", "note": "(stereo unspecified)", "activity change, negative = growth inhibition": -17.8}
{"smiles": "Cc1ccc2nc(-c3ccc(C)c(NC(=O)Cc4ccccc4)c3)oc2c1", "activity change, negative = growth inhibition": -6.56}
{"smiles": "C=C1C(=O)OC2C1CCC(C)=CCCC1(C)OC21", "note": "(stereo unspecified)", "Potency": "3.26 µM (active)"}
{"smiles": "O=C(CSc1ccc(C(F)(F)F)cc1[N+](=O)[O-])NCCOc1ccccc1", "activity change, negative = growth inhibition": -16.7}
{"smiles": "O=C(CSC(=S)N1CCOCC1)c1cc(Br)cc(Br)c1O", "activity change, negative = growth inhibition": -13.5}
{"smiles": "CCCc1nnc(NC(=O)c2cc(OC)cc(OC)c2)s1", "activity change, negative = growth inhibition": -14.6}
{"smiles": "CNC(=O)C[C@H]1C(=O)N(Cc2ccccc2)C[C@@H]1CSC", "activity change, negative = growth inhibition": -20.5}
{"smiles": "Cc1cc(C)c2cc(C#N)c(N3CCNCC3)nc2c1", "Potency": "18.4 µM (active)"}
{"smiles": "CCOc1ccccc1Nc1ccc2nonc2c1[N+](=O)[O-]", "activity change, negative = growth inhibition": -8.37}
{"smiles": "O=[N+]([O-])c1ccc(CN2CC(N3CCC(c4ccccc4)CC3)CS2(=O)=O)cc1", "note": "(stereo unspecified)", "Potency": "23.1 µM (active)"}
{"smiles": "COc1ccc(Cn2c(-c3ccc(Cl)cc3)c[n+]3ccccc23)cc1", "Potency": "1.16 µM (active)"}
{"smiles": "CC(C)C(OC(=O)c1cccs1)C(=O)NC1CCCCC1", "note": "(stereo unspecified)", "activity change, negative = growth inhibition": -21.2}
{"smiles": "Cc1ccc(-c2noc(CSc3nnc(-c4ccncc4)n3-c3ccc(F)cc3)n2)cc1", "Potency": "18.4 µM (active)"}
{"smiles": "c1ccc(CCN2CN=C(Nc3nc4ccccc4o3)NC2)cc1", "activity change, negative = growth inhibition": -27.1}
{"smiles": "Cc1ccc(N=Nc2c(C)[nH]n(-c3ccccc3)c2=O)cc1", "activity change, negative = growth inhibition": 1.78}
{"smiles": "CCOc1ccc(CCNC(=O)COC(=O)C2CCN(c3ccc(C(F)(F)F)cn3)CC2)cc1OCC", "activity change, negative = growth inhibition": -27.3}
{"smiles": "COc1ccc(/C=C(\\C#N)C(=O)ONC2=NCCCCC2)cc1", "Potency": "20.6 µM (active)"}
{"smiles": "CN(C)C(=O)c1cccn(Cc2cccc(C(F)(F)F)c2)c1=O", "activity change, negative = growth inhibition": 2.44}
{"smiles": "CCc1ccc(NC(=O)Cn2nnc(C(=O)NCc3ccc(OC)cc3)c2N)cc1", "activity change, negative = growth inhibition": 2.68}
{"smiles": "COc1ccc(CNC(=O)CSc2nc3ccccc3nc2Cc2ccccc2)cc1", "activity change, negative = growth inhibition": -25.4}
{"smiles": "Cc1ccc(NC(=O)CSc2sc3c(O)cc(=O)[nH]c3c2C#N)cc1C", "activity change, negative = growth inhibition": 0.436}
{"smiles": "COc1ccc(OCC(=O)NN2Cc3ccccc3C2=N)cc1", "activity change, negative = growth inhibition": -4.78}
{"smiles": "COc1cccc(NC(=O)c2csnn2)c1", "activity change, negative = growth inhibition": -9.53}
{"smiles": "CC1CCN(Cc2nc(-c3ccc(Cl)cc3)no2)CC1", "activity change, negative = growth inhibition": -13.3}
{"smiles": "Cn1c(=O)c2c(SCC(=O)NCC3CCCO3)nc(CC(C)(C)C)nc2n(C)c1=O", "note": "(stereo unspecified)", "activity change, negative = growth inhibition": -1.92}
{"smiles": "CN(c1ccc(OCC(=O)O)cc1)S(=O)(=O)c1ccc2ccccc2c1", "activity change, negative = growth inhibition": -8.74}
{"smiles": "COc1ccccc1CC(=O)Nc1ccc([N+](=O)[O-])cc1OC", "activity change, negative = growth inhibition": -0.609}
{"smiles": "CCCN(CC(=O)Nc1ccccc1C)C(=O)c1cc(=O)[nH]c2ccccc12", "activity change, negative = growth inhibition": -16.5}
{"smiles": "O=C1CC(c2cccc(Br)c2)C2=C(CCCC2=O)N1", "note": "(stereo unspecified)", "activity change, negative = growth inhibition": -15.9}
{"smiles": "CCOC(=O)c1c(NC(=O)/C=C/c2ccc(OC)cc2)sc2c1CCC(C)C2", "note": "(stereo unspecified)", "activity change, negative = growth inhibition": -5.43}
{"smiles": "O=C1Cc2cc(S(=O)(=O)Nc3cccc(F)c3)ccc2N1", "activity change, negative = growth inhibition": 0.84}
{"smiles": "CCN(CC)C(=O)CSc1nnc(C2CCCCC2)o1", "activity change, negative = growth inhibition": 0.286}
{"smiles": "O=c1oc2cc(O)ccc2cc1-c1ccc(F)cc1", "Potency": "14.6 µM (active)"}
{"smiles": "CCOc1ccc2[nH]c3nc(SCC(=O)NC4CCCC4)nnc3c2c1", "Potency": "6.51 µM (active)"}
{"smiles": "CCOc1ccc(NC(=O)CN(C)C(=O)CCSc2ccc(F)cc2)cc1OCC", "activity change, negative = growth inhibition": -17.2}
{"smiles": "Cc1cc(OCc2cc(C(=O)NCc3cc(C(C)C)no3)no2)cc(C)c1Cl", "activity change, negative = growth inhibition": -12.7}
{"smiles": "Cc1ccc(N(C(=O)Cc2cccs2)C2C=CS(=O)(=O)C2)cc1Cl", "note": "(stereo unspecified)", "activity change, negative = growth inhibition": -5.03}
{"smiles": "COc1ccc(CCNC(=S)N2CCN(S(=O)(=O)c3ccc(Cl)cc3)CC2)cc1", "activity change, negative = growth inhibition": -6.86}
{"smiles": "COc1ccc(NC(=O)c2cc(=O)[nH]c3ccccc23)cc1S(=O)(=O)N1CCOCC1", "activity change, negative = growth inhibition": 8.13}
{"smiles": "COC(=O)Cc1ccc(OCC(=O)Nc2ccc(OC(F)(F)F)cc2)cc1", "activity change, negative = growth inhibition": 0.899}
{"smiles": "Cc1ccc(CSc2nc3ccsc3c(=O)n2CCC(C)C)cc1", "Potency": "23.1 µM (active)"}
{"smiles": "CC(C)c1ccc(OCC(O)Cn2cnc3ccccc32)cc1", "note": "(stereo unspecified)", "Potency": "14.6 µM (active)"}
{"smiles": "Cc1cc(OC(=O)c2ccc(OC(C)C)cc2)c([N+](=O)[O-])c(=O)[nH]1", "activity change, negative = growth inhibition": -21.1}
{"smiles": "CCc1ccc(C(=O)N2CCN(S(=O)(=O)c3sc(C(=O)O)c(C)c3C(=O)O)CC2)cc1", "activity change, negative = growth inhibition": 28}
{"smiles": "COCCn1c(=O)c(-c2cccs2)nc2cnc(N3CCN(C)CC3)nc21", "activity change, negative = growth inhibition": -22.9}
